Reference: PubChem BioAssay (EPA / NIEHS)
Several values for one entry are separate records, joined by “and”; a condition that tells them apart may be missing. Equal values may be shown once. Records with an inconclusive call do not appear. Where a structure was tested more than once in an assay, its records may differ in their call. Activity calls are given as the source filed them. How the source made its calls, unless noted: active means hit-call score of the fitted dose curve at least 0.9, where 1 is the maximum; inactive means score below 0.9.

Columns and labels:
[1] = ATG_GAL4_TRANS: Attagene TRANS-FACTORIAL HepG2 Assay for GAL4 (Internal Marker) (AID 2282976; active means hit-call score of the fitted dose curve at least 0.9, where 1 is the maximum); conditions: HepG2 Attagene TRANS GAL4 internal marker reporter
How it was run: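 RT-PCR/capillary electrophoresis readout of reporter mRNA. HepG2, transient MRTU transfection (GAL4-UAS reporters), 24 h compound exposure. Background-control endpoint, positive direction vs DMSO baseline.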

[2] = target: Oxysterols receptor LXR-beta (Homo sapiens) (UniProt P55055); assay: ATG_LXRb_TRANS: Attagene TRANS-FACTORIAL HepG2 Assay for human Liver X Receptor beta (LXRb) (AID 2282981; active means hit-call score of the fitted dose curve at least 0.9, where 1 is the maximum); conditions: HepG2 Attagene TRANS GAL4-LXRb reporter, mRNA
Oxysterols receptor LXR-beta (Homo sapiens), sequence (P55055 whole entry, looked up, the tested form may be a part): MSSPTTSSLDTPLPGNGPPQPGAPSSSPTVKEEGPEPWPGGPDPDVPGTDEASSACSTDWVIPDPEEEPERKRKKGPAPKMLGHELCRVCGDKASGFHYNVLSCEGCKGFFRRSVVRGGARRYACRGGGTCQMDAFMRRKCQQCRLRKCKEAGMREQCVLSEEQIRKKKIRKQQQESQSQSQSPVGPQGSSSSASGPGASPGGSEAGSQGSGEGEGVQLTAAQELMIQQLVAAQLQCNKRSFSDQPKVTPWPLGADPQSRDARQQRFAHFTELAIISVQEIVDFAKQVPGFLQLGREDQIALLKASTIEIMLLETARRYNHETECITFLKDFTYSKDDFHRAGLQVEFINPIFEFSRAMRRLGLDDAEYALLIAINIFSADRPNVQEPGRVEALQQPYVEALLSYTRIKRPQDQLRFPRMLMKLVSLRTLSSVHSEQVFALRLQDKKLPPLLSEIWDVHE
How it was run: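 Multiplexed reporter assay, HepG2, 24 h dosing. Fluorescence of labelled RT-PCR products after capillary electrophoresis gives transcript level; positive fitting direction relative to DMSO.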

[3] = ATG_M_06_TRANS: Attagene TRANS-FACTORIAL HepG2 Assay for M06 Transcription Factor (Internal Marker) (AID 2282983; active means hit-call score of the fitted dose curve at least 0.9, where 1 is the maximum); conditions: HepG2 Attagene TRANS M06 internal marker reporter
How it was run: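 Read-out: fluorescent reporter cDNA fragments resolved by capillary electrophoresis after RT-PCR and HpaI cut. Source cells were HepG2 carrying transfected multi-reporter GAL4 constructs, dosed 24 h. Increase over DMSO control analysed.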

[4] = ATG_M_32_TRANS: Attagene TRANS-FACTORIAL HepG2 Assay for M32 Transcription Factor (Internal Marker) (AID 2282984; active means hit-call score of the fitted dose curve at least 0.9, where 1 is the maximum;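 further: transcript level of a background control reporter unit measured by RT-PCR and capillary electrophoresis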); conditions: HepG2 Attagene TRANS M32 internal marker reporter
How it was run: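 Internal-marker readout from a multiplexed transcription reporter panel. HepG2 cells were transfected with GAL4-UAS reporter units, treated 24 hours, and reporter transcript levels determined by fluorescence after RT-PCR and capillary separation.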

[5] = target: Nuclear receptor subfamily 4 group A member 2 (Homo sapiens) (UniProt P43354); assay: ATG_NURR1_TRANS: Attagene TRANS-FACTORIAL HepG2 Assay for human Nuclear Receptor Related Protein 1 (NURR1) (AID 2282985; active means hit-call score of the fitted dose curve at least 0.9, where 1 is the maximum); conditions: HepG2 Attagene TRANS reporter, mRNA readout
Nuclear receptor subfamily 4 group A member 2 (Homo sapiens), sequence (P43354 whole entry, looked up): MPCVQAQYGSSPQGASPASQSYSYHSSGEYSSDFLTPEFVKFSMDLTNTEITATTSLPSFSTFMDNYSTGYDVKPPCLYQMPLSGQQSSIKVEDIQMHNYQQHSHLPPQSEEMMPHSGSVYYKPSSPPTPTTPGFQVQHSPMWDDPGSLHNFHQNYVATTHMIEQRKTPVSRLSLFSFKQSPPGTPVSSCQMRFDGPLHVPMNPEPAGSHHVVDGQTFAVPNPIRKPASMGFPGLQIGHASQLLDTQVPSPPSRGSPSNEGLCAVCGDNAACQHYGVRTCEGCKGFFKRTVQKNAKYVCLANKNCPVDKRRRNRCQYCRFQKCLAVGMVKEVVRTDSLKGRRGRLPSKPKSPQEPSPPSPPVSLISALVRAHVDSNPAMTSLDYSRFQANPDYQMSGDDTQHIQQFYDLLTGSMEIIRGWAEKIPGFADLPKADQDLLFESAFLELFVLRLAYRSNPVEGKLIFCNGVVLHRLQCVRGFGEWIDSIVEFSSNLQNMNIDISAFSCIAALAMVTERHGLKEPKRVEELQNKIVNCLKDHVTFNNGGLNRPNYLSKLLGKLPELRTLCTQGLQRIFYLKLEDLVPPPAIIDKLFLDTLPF
How it was run: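 Endpoint: reporter mRNA increase relative to DMSO. HepG2 cells transfected with reporter units, treated 24 h; RNA processed by RT-PCR, labelling, HpaI digestion and capillary electrophoresis.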

[6] = target: Transcriptional activator Myb (Homo sapiens) (UniProt P10242); assay: ATG_Myb_CIS: Attagene CIS-FACTORIAL HepG2 Assay for human Myeloblastosis (Myb) Proto-Oncogene Transcription Factor (AID 2282986); conditions: HepG2 Attagene CIS-FACTORIAL Myb reporter transcription; actives raise or lower the signal
Transcriptional activator Myb (Homo sapiens), sequence (P10242 whole entry, looked up): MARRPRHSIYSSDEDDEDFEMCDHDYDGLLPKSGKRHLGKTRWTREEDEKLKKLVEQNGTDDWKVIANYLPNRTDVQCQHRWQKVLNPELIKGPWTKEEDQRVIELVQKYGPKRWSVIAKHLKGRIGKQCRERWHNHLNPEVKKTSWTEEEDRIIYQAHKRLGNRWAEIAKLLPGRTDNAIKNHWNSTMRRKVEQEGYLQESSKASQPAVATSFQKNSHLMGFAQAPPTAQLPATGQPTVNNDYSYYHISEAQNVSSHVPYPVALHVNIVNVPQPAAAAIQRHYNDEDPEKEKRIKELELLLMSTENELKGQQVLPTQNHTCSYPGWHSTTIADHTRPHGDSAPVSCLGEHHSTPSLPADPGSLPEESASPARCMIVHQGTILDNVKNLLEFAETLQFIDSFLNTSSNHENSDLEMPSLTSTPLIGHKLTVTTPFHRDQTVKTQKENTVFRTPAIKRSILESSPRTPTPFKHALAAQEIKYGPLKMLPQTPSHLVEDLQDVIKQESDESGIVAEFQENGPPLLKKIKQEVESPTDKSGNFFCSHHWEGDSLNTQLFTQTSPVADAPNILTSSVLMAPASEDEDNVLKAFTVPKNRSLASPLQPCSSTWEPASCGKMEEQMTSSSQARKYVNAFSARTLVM
How it was run: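 Multiplexed cis-reporter system in HepG2: transient transfection, 24 h treatment, mRNA readout by RT-PCR and capillary electrophoresis. Both increases and decreases are scored versus DMSO negative control.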

[7] = target: Nuclear respiratory factor 1 (Homo sapiens) (UniProt Q16656); assay: ATG_NRF1_CIS: Attagene CIS-FACTORIAL HepG2 Assay for human Nuclear Respiratory Factor 1 (NRF1) Orphan Gene (AID 2282987); conditions: HepG2 NRF1 cis-element reporter, Attagene multiplex; actives raise or lower the signal
Nuclear respiratory factor 1 (Homo sapiens), sequence (Q16656 whole entry, looked up): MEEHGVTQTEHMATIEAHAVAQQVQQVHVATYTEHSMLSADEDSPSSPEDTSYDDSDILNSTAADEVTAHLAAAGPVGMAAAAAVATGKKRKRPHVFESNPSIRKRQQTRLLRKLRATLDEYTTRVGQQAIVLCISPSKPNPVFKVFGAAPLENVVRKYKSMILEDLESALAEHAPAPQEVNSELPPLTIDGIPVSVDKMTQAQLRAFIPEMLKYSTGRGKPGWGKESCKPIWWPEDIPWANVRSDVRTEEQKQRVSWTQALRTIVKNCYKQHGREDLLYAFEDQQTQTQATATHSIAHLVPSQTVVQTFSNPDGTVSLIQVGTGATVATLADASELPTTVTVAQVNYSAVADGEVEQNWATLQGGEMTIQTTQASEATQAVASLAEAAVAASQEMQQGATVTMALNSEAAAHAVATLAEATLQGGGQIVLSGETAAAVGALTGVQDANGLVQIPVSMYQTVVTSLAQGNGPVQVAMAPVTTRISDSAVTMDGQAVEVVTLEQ
How it was run: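 Endogenous factor activity was captured via cis-element-driven reporter transcripts in HepG2 cells. Following 24 h chemical treatment, transcripts were quantified by RT-PCR and capillary electrophoresis.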

[8] = ATG_NFI_CIS: Attagene CIS-FACTORIAL HepG2 Assay for human Nuclear Factor I (NFI) (AID 2282989); conditions: HepG2 cis-regulatory reporter, NFI response element transcription; actives raise or lower the signal
How it was run: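 Cells: human liver HepG2, transiently transfected with promoter-regulated reporter transcription units. Exposure 24 h. Detection: fluorescent RT-PCR products separated by capillary electrophoresis, normalised to DMSO negative control.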

[9] = target: Myc proto-oncogene protein (Homo sapiens) (UniProt P01106); assay: ATG_Myc_CIS: Attagene CIS-FACTORIAL HepG2 Assay for human Myelocytomatosis (Myc) Proto-Oncogene Transcription Factor (AID 2282990); conditions: HepG2, Attagene cis-reporter transcription factor activity; actives raise or lower the signal
Myc proto-oncogene protein (Homo sapiens), sequence (P01106 whole entry, looked up): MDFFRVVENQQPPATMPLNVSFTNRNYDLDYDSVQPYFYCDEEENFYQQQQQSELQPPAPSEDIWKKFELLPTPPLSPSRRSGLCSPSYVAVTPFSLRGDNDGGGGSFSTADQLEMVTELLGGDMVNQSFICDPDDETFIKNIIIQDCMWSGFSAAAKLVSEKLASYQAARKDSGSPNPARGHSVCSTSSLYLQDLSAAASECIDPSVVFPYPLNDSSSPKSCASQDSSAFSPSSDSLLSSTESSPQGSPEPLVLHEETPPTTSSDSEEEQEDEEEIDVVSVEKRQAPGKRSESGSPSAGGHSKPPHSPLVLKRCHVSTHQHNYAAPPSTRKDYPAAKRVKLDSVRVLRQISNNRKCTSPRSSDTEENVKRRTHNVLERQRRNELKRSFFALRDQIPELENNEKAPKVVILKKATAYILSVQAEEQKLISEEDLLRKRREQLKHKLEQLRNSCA
How it was run: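 Transiently transfected HepG2 cells bearing cis-promoter reporter units for endogenous transcription factors; 24 h exposure. Reporter mRNA measured by RT-PCR, 6-FAM primer extension, HpaI cut and capillary electrophoresis; bidirectional fit relative to DMSO.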

[10] = ATG_NF_kB_CIS: Attagene CIS-FACTORIAL HepG2 Assay for human Nuclear Factor Kappa B (NF-kB) (AID 2282991); conditions: HepG2 Attagene cis-factorial NF-kB reporter mRNA; actives raise or lower the signal
How it was run: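 After 24 h compound incubation, transfected HepG2 cells yield total RNA; reporter cDNA is PCR-amplified, end-labelled with 6-FAM, HpaI-digested and analysed on a genetic analyser. Endogenous factor activity, DMSO-referenced bidirectional fit.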

[11] = ATG_NRF2_ARE_CIS: Attagene CIS-FACTORIAL HepG2 Assay for human Nuclear Factor Erythroid 2 Related Factor 2 (NFR2) response to Antioxidant Response Elements (ARE) (AID 2282992); conditions: HepG2 Attagene ARE/NRF2 reporter, transcription factor activity; actives raise or lower the signal;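 on AC50: reporter mRNA level measured by RT-PCR and capillary electrophoresis fluorescence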
How it was run: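 Endogenous transcription factor activity in human liver HepG2 cells is tracked via a cis-element-driven reporter within a multiplexed set. mRNA induction is read by RT-PCR and capillary electrophoresis after 24 h, with DMSO as baseline.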

[12] = ATG_Oct_MLP_CIS: Attagene CIS-FACTORIAL HepG2 Assay for human Octamer-Binding Transcription Factor (Oct) (AID 2282993); conditions: HepG2 Attagene cis-factorial Oct reporter, mRNA; actives raise or lower the signal
How it was run: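 HepG2, transient MRTU transfection, cis promoter elements; 24 h dosing; RT-PCR/CE fluorescence read-out of reporter mRNA; fit both directions vs DMSO.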

[13] = BSK_3C_uPAR: BioMAP Diversity Plus: 3C Assay for Urokinase-type plasminogen activator receptor (uPAR) Biomarker Activity (AID 2282998); conditions: BioMAP 3C HUVEC, uPAR biomarker ELISA; actives raise or lower the signal
How it was run: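 A multiplexed primary-cell system built on human umbilical vein endothelium was used, with chemical present for 24 h before reading. Cell-surface uPAR was detected by ELISA; signal change in either direction counted against DMSO.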

[14] = target: Glucocorticoid receptor (Homo sapiens) (UniProt P04150); assay: ATG_GR_TRANS: Attagene TRANS-FACTORIAL HepG2 Assay for human Glucocorticoid Receptor (GR) (AID 2282978; active means hit-call score of the fitted dose curve at least 0.9, where 1 is the maximum;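 further: activators score as hits since higher reporter transcript over DMSO is fitted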); conditions: HepG2 Attagene TRANS GR reporter, mRNA transcription
How it was run: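 HepG2 transient transfection, multiple reporter units, GAL4-UAS under NR-GAL4 chimera control. 24 h treatment. Reporter mRNA by RT-PCR/CE fluorescence, DMSO as negative control.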

[15] = target: Oxysterols receptor LXR-alpha (Homo sapiens) (UniProt Q13133); assay: ATG_LXRa_TRANS: Attagene TRANS-FACTORIAL HepG2 Assay for human Liver X Receptor alpha (LXRa) (AID 2282980; active means hit-call score of the fitted dose curve at least 0.9, where 1 is the maximum); conditions: HepG2 Attagene TRANS reporter, LXRa transactivation
Oxysterols receptor LXR-alpha (Homo sapiens), sequence (Q13133 whole entry, looked up, the tested form may be a part): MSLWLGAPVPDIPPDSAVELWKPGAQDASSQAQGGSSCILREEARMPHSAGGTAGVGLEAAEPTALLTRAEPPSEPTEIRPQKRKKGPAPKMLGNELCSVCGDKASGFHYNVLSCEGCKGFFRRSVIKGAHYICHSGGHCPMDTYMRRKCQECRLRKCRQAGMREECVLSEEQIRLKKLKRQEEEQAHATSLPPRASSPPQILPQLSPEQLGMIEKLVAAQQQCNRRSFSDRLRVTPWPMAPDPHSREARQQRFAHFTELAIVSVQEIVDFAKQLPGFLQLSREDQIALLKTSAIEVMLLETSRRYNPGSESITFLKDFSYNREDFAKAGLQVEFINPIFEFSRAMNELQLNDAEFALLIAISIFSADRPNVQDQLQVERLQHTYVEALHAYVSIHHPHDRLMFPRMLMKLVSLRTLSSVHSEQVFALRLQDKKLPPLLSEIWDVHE
How it was run: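 Read-out: reporter transcript levels by RT-PCR plus capillary electrophoresis, fluorescence intensity. Transiently transfected HepG2, exogenous NR-GAL4 chimera, GAL4-UAS reporters; 24 h compound exposure. Activity = increase over DMSO negative control.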

[16] = target: Hepatocyte nuclear factor 4-alpha (Homo sapiens) (UniProt P41235); assay: ATG_HNF4a_TRANS: Attagene TRANS-FACTORIAL HepG2 Assay for human Hepatocyte Nuclear Factor 4 alpha (HNF4a) (AID 2282982; active means hit-call score of the fitted dose curve at least 0.9, where 1 is the maximum); conditions: HepG2 HNF4a transactivation reporter, mRNA readout
Hepatocyte nuclear factor 4-alpha (Homo sapiens), sequence (P41235 whole entry, looked up, the tested form may be a part): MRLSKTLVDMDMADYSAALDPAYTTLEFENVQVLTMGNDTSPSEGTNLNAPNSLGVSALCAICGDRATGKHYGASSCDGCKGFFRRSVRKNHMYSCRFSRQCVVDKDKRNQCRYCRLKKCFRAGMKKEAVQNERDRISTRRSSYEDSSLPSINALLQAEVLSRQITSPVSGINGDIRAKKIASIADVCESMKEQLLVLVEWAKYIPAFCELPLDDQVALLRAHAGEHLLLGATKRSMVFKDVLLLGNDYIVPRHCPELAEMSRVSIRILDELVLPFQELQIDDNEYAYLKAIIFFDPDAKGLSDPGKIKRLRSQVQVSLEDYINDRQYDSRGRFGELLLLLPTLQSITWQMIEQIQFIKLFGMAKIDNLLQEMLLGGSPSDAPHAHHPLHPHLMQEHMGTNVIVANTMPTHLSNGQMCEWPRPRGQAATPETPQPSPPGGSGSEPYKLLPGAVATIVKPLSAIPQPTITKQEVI
How it was run: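 Endpoint reflects transcriptional activation of a GAL4-UAS reporter by an HNF4a-GAL4 chimera in transfected HepG2 cells, 24 h post-dosing. Fluorescence from RT-PCR products separated by capillary electrophoresis; DMSO baseline.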

[17] = target: Cellular tumor antigen p53 (Homo sapiens) (UniProt P04637); assay: ATG_p53_CIS: Attagene CIS-FACTORIAL HepG2 Assay for human p53 Transcription Factor (AID 2282994); conditions: HepG2 p53 cis-element reporter, Attagene mRNA; actives raise or lower the signal
Cellular tumor antigen p53 (Homo sapiens), sequence (P04637 whole entry, looked up, the tested form may be a part): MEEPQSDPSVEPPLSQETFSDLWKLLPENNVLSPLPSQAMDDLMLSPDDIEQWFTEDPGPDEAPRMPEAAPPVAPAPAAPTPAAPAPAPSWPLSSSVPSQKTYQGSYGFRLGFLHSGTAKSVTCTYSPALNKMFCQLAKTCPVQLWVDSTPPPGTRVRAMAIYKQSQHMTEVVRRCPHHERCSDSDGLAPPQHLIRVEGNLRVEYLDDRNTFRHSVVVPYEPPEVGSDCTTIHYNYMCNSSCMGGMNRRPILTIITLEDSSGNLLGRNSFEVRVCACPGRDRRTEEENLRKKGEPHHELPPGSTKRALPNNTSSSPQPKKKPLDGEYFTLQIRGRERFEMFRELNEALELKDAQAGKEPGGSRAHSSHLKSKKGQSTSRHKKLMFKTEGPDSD
How it was run: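 Steps: transfect HepG2 with multiplexed cis reporter constructs; dose chemicals 24 h; extract RNA, reverse-transcribe, PCR-amplify reporter sequences; FAM-label, HpaI-digest, resolve fragments by CE. Activity fitted both directions relative to DMSO.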

[18] = target: Estrogen-related receptor gamma (Homo sapiens) (UniProt P62508); assay: ATG_ERRg_TRANS: Attagene TRANS-FACTORIAL HepG2 Assay for human Estrogen-Related Receptor gamma (ERRg) (AID 2282977; active means hit-call score of the fitted dose curve at least 0.9, where 1 is the maximum;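 further: hits increase reporter signal over DMSO so potencies reflect activators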); conditions: HepG2 Attagene TRANS reporter, ERRg transactivation
Estrogen-related receptor gamma (Homo sapiens), sequence (P62508 whole entry, looked up, the tested form may be a part): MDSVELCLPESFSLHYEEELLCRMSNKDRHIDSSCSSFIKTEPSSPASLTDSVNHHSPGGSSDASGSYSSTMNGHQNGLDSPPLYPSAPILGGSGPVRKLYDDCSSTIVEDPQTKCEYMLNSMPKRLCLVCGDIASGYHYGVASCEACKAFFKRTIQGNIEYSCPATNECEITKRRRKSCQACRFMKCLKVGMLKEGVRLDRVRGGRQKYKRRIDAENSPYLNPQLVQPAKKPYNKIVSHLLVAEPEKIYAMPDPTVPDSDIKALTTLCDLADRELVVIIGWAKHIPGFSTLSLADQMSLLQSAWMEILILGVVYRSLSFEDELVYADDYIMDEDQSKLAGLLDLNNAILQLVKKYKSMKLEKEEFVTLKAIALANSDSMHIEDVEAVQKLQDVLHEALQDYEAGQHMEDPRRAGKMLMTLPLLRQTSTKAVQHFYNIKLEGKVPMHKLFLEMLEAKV
How it was run: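 Exogenous NR-Gal4 chimera activity measured as reporter transcript induction after 24 h in transiently transfected HepG2 cells. RNA reverse-transcribed, PCR-amplified, 6-FAM-labelled and resolved by capillary electrophoresis; increase over DMSO baseline.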

[19] = target: Bile acid receptor (Homo sapiens) (UniProt Q96RI1); assay: ATG_FXR_TRANS: Attagene TRANS-FACTORIAL HepG2 Assay for Farnesoid X Receptor (FXR) (AID 2282979; active means hit-call score of the fitted dose curve at least 0.9, where 1 is the maximum;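 further: hits raise reporter mRNA above DMSO so AC50 marks FXR activation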); conditions: HepG2 Attagene TRANS FXR-GAL4 reporter transcription
Bile acid receptor (Homo sapiens), sequence (Q96RI1 whole entry, looked up, the tested form may be a part): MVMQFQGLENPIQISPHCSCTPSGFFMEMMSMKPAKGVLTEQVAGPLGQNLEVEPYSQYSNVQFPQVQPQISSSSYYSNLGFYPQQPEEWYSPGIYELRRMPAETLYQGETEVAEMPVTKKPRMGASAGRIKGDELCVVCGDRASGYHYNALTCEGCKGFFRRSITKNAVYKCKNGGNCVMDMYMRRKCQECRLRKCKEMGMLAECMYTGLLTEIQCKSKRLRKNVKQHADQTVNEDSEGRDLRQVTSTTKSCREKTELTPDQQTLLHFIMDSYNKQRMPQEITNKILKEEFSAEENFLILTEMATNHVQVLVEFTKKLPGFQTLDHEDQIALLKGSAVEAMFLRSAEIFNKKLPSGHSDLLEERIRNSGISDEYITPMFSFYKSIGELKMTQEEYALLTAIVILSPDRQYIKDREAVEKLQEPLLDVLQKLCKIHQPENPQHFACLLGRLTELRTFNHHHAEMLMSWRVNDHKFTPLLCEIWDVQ
How it was run: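 Read-out: fluorescent reporter transcripts quantified by capillary electrophoresis after RT-PCR of total RNA. Source cells were HepG2 transiently carrying chimeric NR-GAL4 plus GAL4-UAS reporter units, dosed 24 h. Activity fitted upward relative to DMSO baseline.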

Measured: AC50

CCCN(CCC)c1c([N+](=O)[O-])cc(C(F)(F)F)cc1[N+](=O)[O-]
inactive: [1] | [2] | [3] | [4] | [5] | [6] | [7] | [8] | [9] | [10] | [13]
active: [11] 8.43 µM | [12] 2.29 µM

COP(=S)(OC)Oc1ccc(SC)c(C)c1
active: [15] 24.9 µM | [2] 39.3 µM | [11] 15.5 µM
inactive: [1] | [14] | [16] | [3] | [4] | [5] | [6] | [7] | [8] | [9] | [10] | [12] | [17] | [13]

ClC1C(Cl)C(Cl)C(Cl)C(Cl)C1Cl (stereo unspecified)
active: [19] 139 µM | [11] 33.2 µM and 26.2 µM | [12] 10.1 µM and 100 µM | [17] 150 µM and 77.6 µM | [13] 28.4 µM
inactive: [1] | [18] | [19] | [15] | [2] | [16] | [3] | [4] | [5] | [6] | [7] | [8] | [9] | [10] | [11] | [12] | [17] | [13]

COP(=S)(OC)Oc1ccc([N+](=O)[O-])cc1
inactive: [1] | [15] | [2] | [16] | [3] | [4] | [5] | [6] | [7] | [8] | [9] | [10] | [11] | [12] | [17]
active: [13] 33.1 µM

O=S(=O)(O)C(F)(F)C(F)(F)C(F)(F)C(F)(F)C(F)(F)C(F)(F)C(F)(F)C(F)(F)F
active: [7] 111 µM | [8] 133 µM | [9] 23 µM and 48.3 µM | [11] 24.7 µM [middle of 9 runs] | [12] 135 µM and 54.7 µM | [17] 108 µM and 66.1 µM and 240 µM | [13] 32.8 µM
inactive: [1] | [18] | [15] | [2] | [16] | [3] | [4] | [5] | [6] | [7] | [8] | [9] | [11] | [12] | [17] | [13]

Cc1cc(C)nc(NC(=O)NS(=O)(=O)c2ccccc2C(=O)OC2COC2)n1
inactive: [18] | [14] | [2] | [16] | [3] | [6] | [7] | [8] | [9] | [10] | [11] | [17] | [13]
active: [12] 50 µM
